Each structure is given as a SMILES string. Screen size: about 310,000 compounds; about 14,000 (4.5%) showed an effect of 50% or more. The effect is printed as a negative number. What follows is part of a selection rich in strong results, with near analogues and random picks from the rest.

From publication PMC4336329 (PLoS ONE, 2015) come the findings set out here.
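Also: peak tail current of the secondary pulse compared with the same well before compound.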

The experiment deals with human ether-à-go-go-related gene (hERG) potassium channel (human, UniProt Q12809). Briefly: primary screen, population patch clamp on CHO cells stably expressing hERG; higher = less effect of the substance.
human ether-à-go-go-related gene (hERG) potassium channel, sequence (Q12809 whole entry, looked up): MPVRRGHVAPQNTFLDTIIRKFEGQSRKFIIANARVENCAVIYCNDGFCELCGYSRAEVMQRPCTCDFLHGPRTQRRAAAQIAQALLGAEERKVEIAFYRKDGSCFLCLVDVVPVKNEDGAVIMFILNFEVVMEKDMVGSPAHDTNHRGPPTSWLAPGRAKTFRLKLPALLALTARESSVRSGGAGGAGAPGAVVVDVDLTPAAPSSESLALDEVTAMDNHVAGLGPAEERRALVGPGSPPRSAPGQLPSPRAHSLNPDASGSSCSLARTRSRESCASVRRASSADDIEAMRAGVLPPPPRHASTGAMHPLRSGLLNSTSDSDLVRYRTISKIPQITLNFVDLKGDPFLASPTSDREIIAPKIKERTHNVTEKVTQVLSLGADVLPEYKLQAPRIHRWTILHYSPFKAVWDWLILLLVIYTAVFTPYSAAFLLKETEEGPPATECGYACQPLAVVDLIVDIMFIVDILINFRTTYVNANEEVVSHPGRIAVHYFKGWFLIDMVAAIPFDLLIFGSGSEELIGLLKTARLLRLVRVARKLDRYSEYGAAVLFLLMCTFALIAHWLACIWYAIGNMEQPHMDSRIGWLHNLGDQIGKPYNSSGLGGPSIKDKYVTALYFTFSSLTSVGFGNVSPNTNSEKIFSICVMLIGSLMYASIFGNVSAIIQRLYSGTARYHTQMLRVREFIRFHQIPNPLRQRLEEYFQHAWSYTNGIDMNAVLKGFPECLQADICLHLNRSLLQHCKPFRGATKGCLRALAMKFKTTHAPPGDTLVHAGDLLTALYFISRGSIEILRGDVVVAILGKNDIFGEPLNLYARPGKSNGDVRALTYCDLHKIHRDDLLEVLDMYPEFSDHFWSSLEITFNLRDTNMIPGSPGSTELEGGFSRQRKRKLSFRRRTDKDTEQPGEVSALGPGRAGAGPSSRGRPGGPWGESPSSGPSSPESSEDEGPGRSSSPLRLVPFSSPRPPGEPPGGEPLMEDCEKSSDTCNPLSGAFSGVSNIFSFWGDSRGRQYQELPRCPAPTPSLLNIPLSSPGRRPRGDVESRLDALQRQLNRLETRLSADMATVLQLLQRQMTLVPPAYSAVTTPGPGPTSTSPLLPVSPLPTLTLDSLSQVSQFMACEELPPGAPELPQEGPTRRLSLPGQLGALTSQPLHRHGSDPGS
Turning to `COC(=O)CSc1nc2c(c(=O)n(C)c(=O)n2C)n1CCC(C)C`, the “hERG current change (%, negative = inhibition) at 10uM” value is -5.54%.
The result for `COc1ccc(C2N=C(N)N=C(N)N2c2ccccc2OC)cc1OC.Cl` (centres unmarked) reads -11.7%.
The result for `COc1ccc(-c2nc3c(=O)n(C)c(=O)[nH]c3n2CCc2ccccc2)cc1` reads 22.1%; that for `COc1ccc(OCCC(=O)OCC(=O)NCCc2ccccc2)cc1`, 6.65%; that for `CCn1cc(C(=O)O)c(=O)c2cc(F)c(N3CCN(C(=S)NC(=O)c4cccc(F)c4)CC3)cc21`, 5.44%.
For `COC(=O)c1ccc(NC2=C(Cl)C(=O)OC2OC(=O)c2ccccc2)cc1` (centres unmarked) the value was -22.5%.
Consider `Cc1ccc(NS(=O)(=O)c2ccc(Br)s2)nc1`, for which the “hERG current change (%, negative = inhibition) at 10uM” value was found to be 23.4%.
The result for `Cc1ccc(OCCNCC(O)COc2ccccc2)cc1.O=C(O)C(=O)O` (centres unmarked) reads -44.2%; that for `CCCCN(CC)C(=O)c1cc2cc3ccc(OC)cc3nc2o1`, -38.8%; that for `CCCc1cc(Nc2cccc(OC)c2)n2ncnc2n1`, -28.5%.
With `CCCCOc1ccc([N+](=O)[O-])cc1C(=O)O`, the “hERG current change (%, negative = inhibition) at 10uM” value was 24.9%.
The result for `CCn1c(CNC(=O)c2ccc(Cl)cc2)nnc1SCC(=O)NC1=NCCS1` reads 18%.
The result for `COc1nc(NC(C)(C)C)nc(Oc2ccc(=O)n(C)n2)n1` reads 16.8%.
For `Cc1nc2ccccc2c(-c2ccccc2)c1C(=O)c1ccccc1` the value was 0.392%; for `O=C(NCc1ccc2c(c1)OCO2)C1Cc2ccccc2CN1C(=O)c1ccco1` (centres unmarked), -59%; for `O=C(NCCC1=CCCCC1)c1ccc(-n2cncn2)c([N+](=O)[O-])c1`, -22.5%.
As to `COc1ccc(S(=O)(=O)O/N=C2\CCSc3ccc(C)cc32)cc1`, the “hERG current change (%, negative = inhibition) at 10uM” value amounted to 3.61%.
As for `Cc1ccc(NC(=S)Nc2nc(CC(=O)Nc3ccccc3)cs2)cc1`, the “hERG current change (%, negative = inhibition) at 10uM” value is on record as 13%.
The result for `COc1ccc(C[C@H]2CN3C(=NC[C@@H]3C(C)C)N2CCNC(=O)CCC2CCCCC2)cc1` reads -80.4%.
For `CCOC(=O)c1ccccc1NC(=O)c1cccc([N+](=O)[O-])c1` the value was 12.5%; for `O=C(CSc1ncn(-c2ccccc2)n1)c1cccs1`, -3.5%; for `O=C(CN(C(=O)c1csnn1)c1cccc2c1CCCC2)NCc1ccccc1`, -5.19%.
For `CC1CN(CC(=O)Nc2cccc(C(=O)Nc3cccc(C(F)(F)F)c3)c2)CC(C)O1` (centres unmarked) the value was -54.3%; for `CCC(CC)c1nn2c(N)c(/C=C3\C=Nc4ccccc43)c(=O)nc2s1`, 0.567%; for `Cc1ccccc1-n1ncc2c1CC(C)(C)CC2NC(=O)CCC1=NNC(=O)CC1` (centres unmarked), -75.9%.
Turning to `O=C(NNC1=C(C(=O)C(F)(F)F)CCC1)c1ccccc1Cl`, the “hERG current change (%, negative = inhibition) at 10uM” value was 13%.
Take `CC(C)N(CCCNC(=O)Cn1ncc2c([nH]c3ccccc32)c1=O)Cc1ccccc1`: the “hERG current change (%, negative = inhibition) at 10uM” value is reported as -48.1%.
For `Cn1c(=O)[nH]c(=O)c2c1nc(N1CCCCC1)n2CCSc1nc2ccccc2o1` the value was 11.1%; for `CCN1/C(=C/C=C/C=C/c2sc3ccccc3[n+]2CC)Sc2ccccc21.[I-]`, -78.9%.
The result for `O=C(CNC(=O)c1ccc2c(c1)OCO2)N/N=C/c1cc(Br)ccc1O` reads 20.1%; that for `CCOc1ccc(-c2nnc(N3CCOCC3)c3ccccc23)cc1`, -69.6%.
Regarding `COC(=O)c1nn(-c2cccc(Cl)c2)ccc1=O`, the “hERG current change (%, negative = inhibition) at 10uM” value is on record as 6.98%.
Consider `N#CCC(=O)N/N=C\c1ccc(OC/C=C/c2ccccc2)cc1`, for which the “hERG current change (%, negative = inhibition) at 10uM” value was 14.4%.
The result for `CC1CCN(C(=O)C(Cc2ccccc2)NS(=O)(=O)c2ccc3c(c2)oc(=O)n3C)CC1` (centres unmarked) reads -2.38%.
For `CCCCN(CCCC)CCNC(=O)c1cn(C)c2ccc(S(=O)(=O)N3CCCC3)cc2c1=O` the value was -57.9%; for `O=C(OCC(=O)N1CCOCC1)c1ccccc1Cc1ccccc1`, -35.2%.
For `CCOC(=O)C1CCCCN1C(=O)CCc1c(C)nc2cc(-c3ccccc3)nn2c1C` (centres unmarked) the value was -64.4%; for `OC(COc1ccc(OCC(O)CN2CCCCC2)cc1)CN1CCCCC1` (centres unmarked), 15.9%; for `CN1C(=O)C2ON(c3ccccc3)C(c3cccs3)C2C1=O` (centres unmarked), -13.6%.
Take `CCn1nc(C(=O)OCC(=O)c2cc(C)n(Cc3cccs3)c2C)c2ccccc2c1=O`: the “hERG current change (%, negative = inhibition) at 10uM” value stood at 7.14%.
For `COC(=O)c1ccc(OC)c(-c2c(OC)cc(OC)cc2OC)c1`, the “hERG current change (%, negative = inhibition) at 10uM” value is recorded as -1.49%.
Consider `CNC(C)C(=O)NC(C(=O)N1CCCC1C(=O)NNc1ccccc1)C(C)C.O=CO` (centres unmarked), for which the “hERG current change (%, negative = inhibition) at 10uM” value is reported as 5.01%.
The result for `CC(=O)Nc1ccc(OS(=O)(=O)c2ccc(Cl)cc2)cc1` reads -24.5%; that for `Cc1nn(-c2ccccc2)c(C)c1/C=N/NC(=O)CSc1nnc(SCc2cccc3ccccc23)s1`, 6.33%.
